In assay [1] the target is Cytochrome P450 1A2 (Homo sapiens) (UniProt P05177). The assay can be described thus: p450-cyp1a2 (AID 410). Further: potency means the concentration at half of the fitted maximal effect. The method in brief:
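20nM CYP1A2, 100uM Luciferin-ME (=Km), 100mM KPO4; cpd 10 min RT; +NADPH regen, 60 min RT; stop/detect 20 min; luminescence. Normalized to furafylline 57 uM = full inhibition.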

Assay [2] in a line: Cell Viability - BJ (AID 421).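 Further: potency means the concentration at half of the fitted maximal effect; cells exposed to compound for 40 hours at 37 °C before readout.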 To be noted: BJ fibroblast viability, qHTS. The method in brief: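 Luminescent ATP signal (CellTiter-Glo, 20 min at room temperature) served as the read-out of viable BJ cells after 40 hours of compound treatment. Responses were scaled between DMSO and 100 uM tamoxifen, and AC50 values were obtained by Hill modeling.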
Assay [3] is described as follows: Cell Viability - Jurkat (AID 426;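 active means dose-dependent loss of cell ATP signal giving a full or clear fitted curve, ranked by lower potency value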;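 further: potency means the concentration at half of the fitted maximal effect; cells exposed to compound for 40 hours at 37 °C before ATP read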). The following applies: qHTS. The essentials: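 Luminescent ATP read-out (CellTiter-Glo, 20 min at room temperature) after 40 hr compound exposure at 37 °C of Jurkat E6-1 cells, 5000/well. Decreased ATP taken as cytotoxicity; AC50 from standard Hill equation.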
A general note: In qHTS, concentration-response curves come from the screen itself.

The nature of assay [4]: Cell Viability - Hek293 (AID 427;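 active means compounds whose dose-response curve shows a full or clear partial loss of cell viability, called from curve shape rather than a numeric limit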;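 further: potency means the concentration at half of the fitted maximal effect; cells exposed to compound for 40 hours at 37 °C before reading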). The following applies: qHTS. The essentials:
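Luminescent ATP read-out (CellTiter-Glo, 20 min RT) after 40 hr compound exposure at 37 °C in complete medium. Signal normalized to DMSO (basal) and 100 uM tamoxifen (100% inhibition); concentration-response fitted with the standard Hill equation to give AC50.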

Assay [5] in a line: Cell Viability - HepG2 (AID 433). Further: potency means the concentration at half of the fitted maximal effect. The following applies: qHTS. The method in brief:
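HepG2 hepatocellular carcinoma cells (1500/well) were treated with compounds for 40 h at 37 °C in complete medium; intracellular ATP was read by CellTiter-Glo luminescence. Data were normalized to DMSO and 100 uM tamoxifen, and AC50 came from Hill fits.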

Assay [6] can be described thus: Cell Viability - MRC5 (AID 434).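 Further: potency means the concentration at half of the fitted maximal effect; potency reflects cytotoxicity seen as loss of intracellular ATP.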 The following applies: MRC5 lung fibroblast viability, qHTS. The essentials:
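ATP luminescence read-out (CellTiter-Glo, 20 min RT) after 40 hr, 37 °C compound exposure of 1500 MRC5 cells/well. Data normalized to DMSO (basal) and 100 uM tamoxifen (100% inhibition); AC50 from standard Hill equation.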

Assay [7] can be described thus: Cell Viability - SK-N-SH (AID 435).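 Further: potency means the concentration at half of the fitted maximal effect; compound exposure lasted 40 h at 37 °C.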 The following applies: SK-N-SH neuroblastoma cell viability qHTS. The essentials:
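SK-N-SH human neuroblastoma cells (1500/well) were exposed to compounds in complete medium for 40 h at 37 °C, and intracellular ATP was then measured by CellTiter-Glo luminescence. AC50 was taken from Hill fits, normalized to DMSO and 100 uM tamoxifen.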

Assay [8] can be described thus: AP1 Signaling Pathway (AID 357; active means well fitted curve in either direction with a large enough effect, not every such curve was filed as active;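 further: ME-180 reporter cells stimulated with EGF at its EC50 level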). The essentials: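 Titration-series screen for positive or negative modulators of EC50 EGF-induced signaling in ME-180 cells carrying an AP-1-driven beta-lactamase reporter. After 5 hours at 37 degrees Celsius, CCF4 460nm/530nm emission ratio gave %Activity; AC50 values derived.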
The nature of assay [9]: NFAT Signaling Pathway (AID 444; active means well fitted curve in either direction with a large enough effect, not every such curve was filed as active;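 further: carbachol stimulus at about its EC50 of 1 µM final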). The method in brief:
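Jurkat cells with NFAT-driven β-lactamase reporter and co-expressed M1 receptor, stimulated with carbachol (final 1 uM, ~EC50), compound titration, 5 h at 37 °C. CCF4 loaded 1 h at RT; 460/530 nm ratio gave %activity and AC50.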

Experimental findings from PubChem BioAssay (NCATS) are described below.

Records with an inconclusive call do not appear. Unmarked numbers belong to inactive results. Activity calls are given as the source filed them. Unless noted, the call rests on the fitted dose curve.

Cytochrome P450 1A2 (Homo sapiens), sequence (P05177 whole entry, looked up): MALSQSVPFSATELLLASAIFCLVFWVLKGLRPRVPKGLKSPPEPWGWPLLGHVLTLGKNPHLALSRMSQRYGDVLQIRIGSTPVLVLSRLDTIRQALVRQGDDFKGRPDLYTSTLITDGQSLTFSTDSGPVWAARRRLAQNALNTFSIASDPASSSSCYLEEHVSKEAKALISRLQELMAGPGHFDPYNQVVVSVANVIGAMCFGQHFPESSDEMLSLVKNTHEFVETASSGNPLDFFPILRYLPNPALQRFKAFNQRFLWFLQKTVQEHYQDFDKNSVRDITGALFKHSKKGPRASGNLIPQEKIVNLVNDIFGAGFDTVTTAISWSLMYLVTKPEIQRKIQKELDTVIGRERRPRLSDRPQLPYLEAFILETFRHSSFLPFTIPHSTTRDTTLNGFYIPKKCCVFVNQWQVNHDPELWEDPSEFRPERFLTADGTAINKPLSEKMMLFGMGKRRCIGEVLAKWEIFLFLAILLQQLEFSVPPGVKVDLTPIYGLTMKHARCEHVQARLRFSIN

Turning to `CC(=O)C1=C(O)C=C2Oc3c(C(C)=O)c(O)c(C)c(O)c3[C@]2(C)C1=O`, the Potency in assay [1] was 2 µM (active).

Consider `COC1=CC(=O)C[C@@H](C)[C@@]12Oc1c(Cl)c(OC)cc(OC)c1C2=O`, for which the Potency entry in [1] was “inactive”.

For the compound `CCCCCCCCCC(=O)O`, the Potency in assay [2], in assay [3], in [4], in assay [5], in assay [6] and in assay [7] was more than 92 µM in each case.

Consider `COc1cc(C[C@H]2C(=O)OC[C@@H]2Cc2ccc(OC)c(OC)c2)ccc1O`, for which the Potency in assay [1] was 31.6 µM (active).

Turning to `COC(C)=O`, the Potency in [2], in assay [3], in assay [4], in [5], in assay [6] and in [7] was more than 92 µM throughout.

In the case of `C[C@]12CC[C@@H]3c4ccc(OS(=O)(=O)O)cc4CC[C@H]3[C@@H]1CCC2=O`, the outcome in assay [8] and in [9] was inactive.
